# Screening results from PubChem BioAssay.
# SUMO1 PPI mod: modulators of human SUMO1-mediated protein-protein interactions; AID 602429; P63165; SUMO1 binding to a labelled peptide, TR-FRET, 1 h; actives 0.33% (n = 360,000); inhibition, % at 20 µM; in the data active = inhibition above about 37%
# ATG4B inhibitor: ATG4B (human) cysteine protease inhibition; ATG4B cleavage of LC3-PLA2, NBD-HPC fluorescence, 1 h; inhibition, % at 8.33 µM; actives 0.51% (n = 340,000); AID 504462; in the data active = inhibition above about 40%
# Target sequence (Q9Y4P1 whole entry, looked up): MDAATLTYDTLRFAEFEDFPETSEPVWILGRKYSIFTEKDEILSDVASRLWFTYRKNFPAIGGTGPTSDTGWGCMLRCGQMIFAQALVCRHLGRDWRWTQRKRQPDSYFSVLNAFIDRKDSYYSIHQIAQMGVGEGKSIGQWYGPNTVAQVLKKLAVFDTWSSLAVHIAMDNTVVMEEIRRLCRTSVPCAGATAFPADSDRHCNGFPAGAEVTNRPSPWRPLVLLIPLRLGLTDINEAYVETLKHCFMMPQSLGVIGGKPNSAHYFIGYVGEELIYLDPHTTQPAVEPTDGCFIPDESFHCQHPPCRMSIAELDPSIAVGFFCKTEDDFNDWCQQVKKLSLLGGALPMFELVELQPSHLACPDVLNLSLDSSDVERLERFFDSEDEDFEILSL
# Neddylation inh: cullin neddylation inhibition. TR-FRET cullin neddylation, biochemical. actives 0.58% (n = 360,000). P61081+Q13564. inhibition, % at 25 µM. AID 651699; in the data active = inhibition above about 36%
# Rin1-Abl PPI inh: inhibitors of human Rin1-Abl protein interaction | P00519+Q13671 | TR-FRET Rin1/Abl binding, biochemical | inhibition, % at 7.35 µM | actives 0.4% (n = 360,000) | AID 588664; in the data active = inhibition above about 5%, passing the limit was not always enough
# ATG4B conf: ATG4B (human) inhibition, single-dose confirmed | inhibition, % at 8.33 µM | ATG4B protease fluorescent substrate cleavage assay | actives 92% (n = 320) | shares compounds with ATG4B inhibitor | AID 504757; in the data active = inhibition above about 39%
# PLA2 ctr: PLA2 (human) inhibition in ATG4B counter-screen; shares compounds with ATG4B inhibitor; purified PLA2, NBD-C6-HPC fluorescence, 45 min; inhibition, % at 8.33 µM; actives 66% (n = 1,600); in the data active = inhibition above about 50%
# * hit, by the source's call; · = no result shown. The list is not random: actives were taken first. Their share in the collection is about 1.7%.
SMILES,SUMO1 PPI mod,ATG4B inhibitor,Neddylation inh,Rin1-Abl PPI inh,PLA2 ctr,others
O=C(OCc1cc(Cl)ccc1OC(F)F)c1cncc(Br)c1,0,52*,3,0,54*,
CC(Oc1cc2oc(=O)c3c(c2cc1Cl)CCCC3)C(=O)NCc1cccnc1 (centres undefined),-3,9,21,-1,·,
CC(O)[C@H]1CNC(=O)C(=O)N1CC1CCCCC1 (some centres undefined),2,-10,-22,-1,·,
Cc1nnc(N2CCC(C(=O)N3CCCCCC3)CC2)c2nn(-c3ccc(Cl)cc3)c(C)c12,-2,76*,37,6,86*,
CN1CCN(C2=C(Cl)C(=O)c3ccccc3C2=O)CC1,62*,73*,-38,5,-16,ATG4B conf=30
O=C(Nc1cccc(Cl)c1N1CCCC1)c1cccc(-c2cc3ccccc3oc2=O)c1,-7,50*,-55,-1,25,ATG4B conf=59*
COc1ccc(/C(C)=N/Nc2ccc(F)cc2F)c(O)c1,0,-1,7,3,·,
CCN1/C(=C/C(C)=C/c2sc3ccccc3[n+]2CC)Sc2ccccc21,21,52*,-98,-20,37,ATG4B conf=49*
c1ccc(-n2ncc3c(NC4CCCCCC4)ncnc32)cc1,11,-3,2,1,·,
CCCCOc1ccc(-c2c(C#N)c(N)nc(SCC(N)=O)c2C#N)cc1,-17,53*,-437,-1,58*,
COc1ccc(COc2cccc(C=O)c2)cc1,-1,9,-7,-1,·,
O=C(O)c1[nH]c2ccccc2c1C(c1cc(Cl)cc([N+](=O)[O-])c1O)c1c(C(=O)O)[nH]c2ccccc12,4,58*,-10,-2,40,ATG4B conf=30
COc1ccc(OC)c(NC=C2C(=O)OC(C)(C)OC2=O)c1,-4,5,4,0,·,
Cc1ccc(-n2c(SCC(=O)NC3CCS(=O)(=O)C3)nc3ccccc3c2=O)c(C)c1 (centres undefined),-1,·,5,-3,·,
NC(=O)C1CCN(C2=C(NS(=O)(=O)c3ccc(Br)cc3)C(=O)c3ccccc3C2=O)CC1,-10,64*,-67,-10,60*,
CCN(c1ccc(OC)cc1)S(=O)(=O)N1CCCC(C(=O)NCc2cccc(C)c2)C1 (centres undefined),-2,3,6,1,·,
O=C(COC(=O)c1c(F)cccc1F)NC(=O)NCc1ccccc1,5,·,13,-1,·,
CC1CC(C)CN(S(=O)(=O)c2ccc(C(=O)N3CCCC3)cc2)C1 (centres undefined),-1,7,-4,2,·,
COC(=O)CCCn1cc(CN2CC(N3CCN(Cc4cccc(C)c4)CC3)CS2(=O)=O)nn1 (centres undefined),17,·,-7,·,·,
CC1(C(=O)NCc2ccccc2)CN(S(C)(=O)=O)CC(=O)N1Cc1cccc(C(F)(F)F)c1 (centres undefined),-2,·,-2,·,·,
Cc1ccc(S(=O)(=O)/C(C#N)=C/c2c(N3CCN(C)CC3)nc3c(C)cccn3c2=O)cc1,-3,50*,0,-4,59*,
COc1ccc(C2CC(O)(c3ccccc3)Oc3c(C)ccc(C)c32)cc1 (centres undefined),-2,56*,-27,3,65*,
Cc1ccc(C)c(Oc2cc(NC(=O)CCCn3nc(C)c([N+](=O)[O-])c3C)cc([N+](=O)[O-])c2)c1,-5,65*,-13,1,64*,
FC(F)(F)c1cccc(CNC(=S)Nc2ccccc2)c1,0,49*,6,-1,61*,
CC1CC(C)CN(C(=O)c2ccc(C(=O)c3ccccc3)cc2)C1 (centres undefined),1,42*,3,2,44,ATG4B conf=66*
C[C@@H]1CN([C@H](C)CO)C(=O)CCCn2cc(nn2)CO[C@H]1CN(C)C(=O)c1ccncc1,0,·,-3,6,·,
O=C(NCc1cccc(F)c1)c1ccc(N2C(=O)Cn3c(cc4sccc43)C2=O)cc1,5,41*,-99,-1,34,
